Bioassay records deposited in PubChem by National Center for Advancing Translational Sciences (NCATS).
Most compounds without a hit are left out; they make up all but 3.6% or so of the library.
HTT-AS act: HTT-AS promoter activation; Potency, µM (series often up to 57.5 µM), without a hit: top-dose activity change, positive = activation, most hits filed as activators; AID 1508624; HEK293 HTT-AS promoter firefly luciferase reporter, 24 h; response scale: percent change from vehicle, -100% = no light; 0.24% of 48,000 active; further: nearly all actives have a fitted effect of over 55% in size
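HEK293 cells carrying firefly luciferase reporters were seeded at 2,500 per well in Opti-MEM and cultured for 24 h. They were then treated with compounds at up to 57.5 uM final for 24 h at 37 degrees C before Dual-Glo luminescence readout.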
PMP22 txn: PMP22 gene transcription modulation | 2% of 43,000 active | Potency, µM (series often up to 57.5 µM), inactives show top-dose activity change, negative = inhibition, actives largely listed as inhibitors | S16 Pmp22-F2sN Schwann cells, FLuc/NLuc coincidence luminescence, 24 h | AID 1508649; active means clear falling dose curves in both reporters; inconclusive means both reporters move, but less clearly or upward; inactive means either reporter flat; the % is the NLuc reporter signal; further: on the % scale 0 is the no-effect control and ±100 the full control effect
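Schwann cells carrying the coincidence reporter were exposed to library compounds for 24 h at 37C, then lysed and read for FLuc and, after quenching, NLuc luminescence on a CCD imager.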
S16 F2sN tox: toxic to S16 Pmp22-F2sN Schwann cells; AID 1508642; Potency, µM (top dose mostly 57.5 µM), for the others: at the top dose activity change, negative = cytotoxicity, hits mostly cytotoxic; 0.48% of 43,000 active; S16 Pmp22-F2sN Schwann cells viability, CellTiter-Glo, 24 h; further: on the % scale 0 is the no-effect control and ±100 the full control effect; nearly all actives have a fitted effect of over 65% in size
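Used to flag compounds lowering reporter output through toxicity, this quantitative HTS measures ATP-based CellTiter-Glo luminescence in S16 Pmp22-F2sN Schwann cells after 24 h compound exposure at 37C.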
pS6 MEF inh: inhibitors of mTORC1 signaling in Tsc2-/- p53-/- MEF cells; 0.78% of 44,000 active; Tsc2-/- p53-/- MEF, phospho-rpS6 immunofluorescence/PI, 24 h; AID 493208; Potency, µM (doses to about 38.3 µM), for the others: at the highest dose activity change, negative = inhibition, usual class: inhibitors;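 further: plate controls were DMSO for no effect and rapamycin for full effect; nearly all actives have a fitted effect of over 50% in size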
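Plate MEFs (Tsc2-/-, p53-/-, empty vector) in DMEM/10% FBS; after 24 h add compound, incubate 24 h at 37 degree Celsius; fix in PFA/TX-100, block, stain phospho-rpS6 and 10 uM PI; scan at 488 nm; report % positive cells.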
OvCa metastasis: blocks SKOV3ip1 adhesion and invasion in omental model | 0.1% of 46,000 active | SKOV3ip1-GFP adhesion/invasion on 3D omental model, fluorescence | Potency, µM (top dose mostly 45.8 µM), without a hit: at the top dose activity change, negative = inhibition, actives largely listed as inhibitors;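 further: plate controls were DMSO wells for no effect and tomatine positive control wells for full effect; nearly all actives have a fitted effect of over 65% in size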
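A 3D layer of primary human omental fibroblasts, mesothelial cells, fibronectin and collagen I, grown 48 hr, received SKOV3ip1-GFP cells in serum-free medium plus compounds at 0.36-46 umol/L. After 2 hr RT and 16 hr 37 C, fixed adherent GFP cells were counted; normalized to DMSO and tomatine.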
HTT promoter inh: inhibitors of huntingtin promoter activity; HEK293 HTT promoter firefly luciferase reporter, 24 h; Potency, µM (top dose mostly 57.5 µM), for the others: top-dose activity change, negative = inhibition, actives largely listed as inhibitors; 0.93% of 48,000 active; further: nearly all actives have a fitted effect of over 50% in size
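Luminescence was read after Dual-Glo reagent and a 10 min room-temperature incubation. Values were normalized to vehicle (0% activity) and zero RLU (-100% activity). Reporter HEK293 cells had been exposed to compounds (up to 57.5 uM final) for 24 h.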
An asterisk follows results filed as active; i = inactive; u = inconclusive; x = no result shown; [ ] = dose if it differs, or a comment. Unless noted, the call rests on the fitted dose curve; in most records, active means well fitted curve in the direction sought with a large enough effect; inconclusive means small, poorly fitted or top-dose-only effect, or another doubt; inactive means no such curve, though single readings can be large; an effect the other way counts as inactive or inconclusive. Potency means the concentration at half of the fitted maximal effect.

SMILES	HTT-AS act	PMP22 txn	S16 F2sN tox	pS6 MEF inh	OvCa metastasis	HTT promoter inh
C[C@](Cc1c[nH]c2ccccc12)(NC(=O)OC1C2CC3CC(C2)CC1C3)C(=O)NC[C@H](NC(=O)CCC(=O)O)c1ccccc1 (some centres not stated)	-12.4%	x	x	x	2.0%	26.3%
COc1ccc2[nH]cc(CCN=C(NC(=O)c3ccccc3OC)Nc3nc(C)cc(C)n3)c2c1	-51.3%	13.9µM*	u	-10.8%	-3.3%	u
O=C(O)CCc1nc2ccccc2[nH]1	-10.5%	x	x	x	x	3.6%
CCOc1cccc(C2CC(=O)Nc3cc4c(cc32)OCCO4)c1 (configuration not stated)	-42.3%	u	u	20.7µM*	-18.4%	u
Cc1cc(NC(=O)c2cc(-c3cccc(Cl)c3)on2)nn1Cc1ccc(Cl)cc1	-41.0%	-28.1%	6.1%	2.4%	-2.4%	1.58µM*
CC(C)(C)COc1ccc(-n2cc(C(=O)O)cn2)cc1C#N	-77.9%	x	x	x	10.8%	u
COc1ccc(S(=O)(=O)N2CCC(c3nnc(-c4ccccc4C)o3)CC2)c(OC)c1	-30.8%	u	4.7%	-23.5%	-3.1%	u
COCCCNC(=O)C1CCN(C(=O)c2cc3sccc3n2Cc2ccc(Cl)cc2)CC1	-35.8%	u	u	1.7%	-16.2%	u
Cc1nn(C(C)C(=O)NC2CCCCC2)c(=O)c2c1sc1ccccc12 (configuration not stated)	-5.4%	39.8%	6.8%	1.04µM*	7.4%	-6.3%
CCCNS(=O)(=O)Nc1ncnc(OCCOc2ncc(Br)cn2)c1-c1ccc(Br)cc1	-6.8%	x	x	x	-13.2%	15.9%
CCOc1ccc(CCNc2ncnc3onc(-c4ccc(Cl)cc4)c23)cc1	-67.6%	u	-24.0%	-8.4%	i	14.1µM*
Cc1ccc(Cl)cc1Nc1nn2c(=O)c3ccc(C(=O)NC(C)c4ccccc4)cc3nc2s1 (configuration not stated)	-36.2%	7.61µM*	u	-11.6%	-39.7%	u
C[C@H]1O[C@H](O[C@H]2[C@H](O)[C@@H](O)[C@@H](O[C@H]3[C@H](O)[C@@H](O)C(O)O[C@H]3CO)O[C@H]2CO)[C@H](O)[C@@H](O)[C@H]1N[C@H]1C=C(CO)[C@@H](O)[C@H](O)[C@@H]1O (some centres not stated)	0.1%	x	x	x	-10.3%	10.4%
O=C(Nc1cccc(C(F)(F)F)c1)Nc1ccc2snnc2c1	-62.0%	9.46µM*	u	-21.1%	i	u
C=CC(=O)Nc1cccc(Sc2nc(Nc3ccc(N4CCN(C)CC4)cc3)ncc2Cl)c1	-22.9%	x	x	x	u	-16.2%
COc1ccc(CNC(=O)C2CCN(c3nc4ccc(C)cc4[nH]3)CC2)cc1	0.4%	-2.1%	0.1%	13.1µM*	-4.9%	-3.9%
c1ccc(N2CCN(c3ncnc4[nH]ncc34)CC2)cc1	-2.0%	-41.9%	-0.2%	14.7µM*	-11.3%	-15.4%
CCCCNC(=O)c1nn(-c2ccc(C)cc2)c(=O)c2c1c1ccccc1n2C	-4.8%	-20.5%	15.8µM*	0.7%	6.5%	-26.8%
Cn1nc(C(=O)NCc2cccc(Cl)c2)c2c1-c1ccccc1S(=O)(=O)C2	-13.7%	-20.1%	6.5%	2.8%	9.7%	-15.2%
Cc1ccc(O)c(-c2n[nH]c3c2C(c2ccccc2F)N(Cc2ccco2)C3=O)c1 (configuration not stated)	-39.4%	u	u	-3.3%	12.6µM*	u
Nc1ccc(C(=O)Nc2cccc(-c3nc(N4CCOCC4)c4oc5ncccc5c4n3)c2)cn1	-28.1%	x	x	x	3.4%	u
CCCOc1ccc(C(=O)Nc2ccc(NC(=O)c3ccccc3)c(C)c2)cc1	-8.4%	u	-0.8%	13.1µM*	-6.7%	-6.0%
CC(=O)N1CCCc2cc(S(=O)(=O)N3CCCC(C(=O)N4CCN(c5ccccc5)CC4)C3)ccc21 (configuration not stated)	-24.3%	u	u	-17.8%	4.0%	11.2µM*
COc1cccc2c1C(=O)c1c(O)c3c(c(O)c1C2=O)C[C@@](O)(C(=O)CO)C[C@H]3O[C@H]1C[C@H](N)[C@H](O)[C@H](C)O1	-48.3%	x	x	x	5.1%	u
COc1ccccc1-c1cc2nc(C)c(CCC(=O)NCc3cccc(Cl)c3)c(C)n2n1	-80.0%	u	2.3%	0.2%	i	12.6µM*
SMILES	HTT-AS act	PMP22 txn	S16 F2sN tox	pS6 MEF inh	OvCa metastasis	HTT promoter inh
CN(C)CCOc1cc(-c2cn[nH]c2)ccc1NC(=O)C1COc2ccccc2O1 (configuration not stated)	-41.6%	x	x	x	16.6%	-18.9%
O=C(CN1C(=O)C2(CCCC2)NC[C@H]1c1cc(F)cc(F)c1)Nc1ccc2c(c1)C[C@@]1(C2)C(=O)Nc2ncccc21	-11.2%	x	x	x	5.0%	-1.2%
CCSc1ccccc1C(=O)Nc1ccc(-c2nc3ccccc3s2)c(O)c1	u	-19.9%	u	2.93µM*	i	29.9%
CCCCOc1cccc(NC(=O)c2cccc(C(=O)Nc3cccc(OCCCC)c3)c2)c1	17.3%	-16.5%	-2.0%	7.36µM*	-14.4%	23.1%
Cc1ccc(C)c(N2CCN(C(=O)c3cccc(-n4c(C)nc5cccnc54)c3)CC2)c1	-43.0%	u	u	-8.4%	-1.9%	u
Cc1cc(C)c(S(=O)(=O)NCC(c2cccs2)S(=O)(=O)c2ccccc2)c(C)c1 (configuration not stated)	-38.9%	u	12.6µM*	u	u	-29.4%
CCOc1ccccc1NC(=O)N(Cc1ccc(F)cc1)C1CCN(CC)CC1	-11.5%	-10.5%	11.0%	14.7µM*	-9.0%	-9.4%
COc1cccc(-n2c(=O)c3sc4ccccc4c3n(CC(=O)Nc3cccc(Cl)c3)c2=O)c1	-17.0%	1.3%	22.2%	-1.1%	-3.0%	-21.4%
Cc1ccccc1OCC(=O)Nc1ccccc1C(=O)OCc1cc(=O)n2c(C)csc2n1	-46.5%	u	-13.3%	7.3%	15.6%	2.24µM*
CCOC(=O)c1c(NC(=O)COc2ccccc2)sc(C(C)=O)c1C	-13.1%	-7.7%	20.0%	-0.8%	i	-8.5%
COc1cc(C=CC(=O)CC(=O)C=Cc2ccc(O)c(OC)c2)ccc1O	-56.4%[116 µM]	x	x	x	u	u
Cc1ccc2nc(-c3cccc(NC(=O)CSc4ccc(Cl)cc4)c3)oc2c1	u	-4.6%	6.5%	u	-31.3%	29.1%
CCOc1ccc(-c2cnc(NCc3ccc(C(F)(F)F)cc3)n2C)cc1	-19.1%	u	-11.9%	18.5µM*	-17.5%	-23.6%
COc1ccccc1N1CCN(C(=O)C2CCCN(S(=O)(=O)c3ccc4c(c3)CCCN4C(C)=O)C2)CC1 (configuration not stated)	-27.7%	u	u	-28.9%	9.4%	u
